This passage reports morphology score and SARS-CoV-2 infection rate results from the supplement of paper PMC13380429.

Molecules are shown by their SMILES.

The subject of test [1] is Vero E6 infected with SARS-CoV-2. The test is described as follows: morphology score (similarity to uninfected cells); higher = more like uninfected cells. Particulars: 24 h.
For test [2] the test system is unchanged. The test is described as follows: SARS-CoV-2 infection rate relative to infected DMSO; higher = more infection, active = 60 or less. The conditions noted are these: 24 h.

The compound `CC(C)OC(=O)N1CCC(Oc2ncnc3c2cnn3-c2ccc(S(C)(=O)=O)cc2F)CC1` (10 µM) displayed a morphology score in test [1] of 0.0759. Moreover, the SARS-CoV-2 infection rate in test [2] is 98% (inactive).
Compound `COc1cc(C(=O)NS(=O)(=O)c2ccccc2C)ccc1Cc1cn(C)c2ccc(NC(=O)OC3CCCC3)cc12` [zafirlukast] (10 µM) displayed a morphology score in test [1] of 0.282. In test [2], the SARS-CoV-2 infection rate is 105% (inactive).
Taken in the same sequence, the figures for `COc1ccc2cc1Oc1ccc(cc1)C[C@H]1c3cc(c(OC)cc3CCN1C)Oc1c(OC)c(OC)cc3c1[C@H](C2)N(C)CC3` [tetrandrine] (10 µM) were 0.509 and 12% (active).
Taken in the same sequence, the figures for `C[C@@H]1CC[C@@]2(OC1)O[C@H]1C[C@H]3[C@@H]4CC=C5C[C@@H](O)CC[C@]5(C)[C@H]4CC[C@]3(C)[C@H]1[C@@H]2C` [diosgenin] (10 µM) were 0.114 and 106% (inactive).
Taken in the same sequence, the figures for `CC(C)Oc1ccc(Cc2ccc(NC3=NCCN3)cc2)cc1` (10 µM) were 0.0823 and 100% (inactive).
In the case of `C=CCN1CCCC1CNC(=O)c1cc2nn[nH]c2cc1OC` (configuration not stated) [alizapride] (10 µM), the morphology score in test [1] is -0.124. In test [2], the SARS-CoV-2 infection rate was 121% (inactive).
Taken in the same sequence, the figures for `CC(CCc1ccccc1)NCC(O)c1ccc(O)c(C(N)=O)c1` (configuration not stated) [labetalol] (10 µM) were -0.119 and 114% (inactive).
Taken in the same sequence, the figures for `COc1cccc2c1c(O)c(C(=O)N(C)c1ccc(C(F)(F)F)cc1)c(=O)n2C` [tasquinimod] (10 µM) were 0.168 and 92% (inactive).
Regarding `O=C(O)CCc1ccc(NCc2cccc3c2CCCN3CCOc2ccccc2)cc1F` (10 µM), the morphology score in test [1] is -0.0144. Further, the SARS-CoV-2 infection rate in test [2] was 110% (inactive).
With `OC[C@H]1O[C@@H](n2cnc3c(NC4CCCC4)ncnc32)[C@H](O)[C@@H]1O` [N6-cyclopentyladenosine] (10 µM), the morphology score in test [1] is -0.0139. For the same compound, in test [2], the SARS-CoV-2 infection rate is 109% (inactive).
For `COc1ccc(-c2cc3c(C)nc(N)nc3n([C@H]3CC[C@H](OCCO)CC3)c2=O)cn1` (0.833333 µM), in that order: 0.0503 and 102% (inactive).
In test [1], `CC(C)[C@]12O[C@H]1[C@@H]1O[C@]13[C@]1(O[C@H]1C[C@H]1C4=C(CC[C@@]13C)C(=O)OC4)[C@@H]2O` [triptolide] (10 µM) registered a morphology score of 0.381. For the same compound, the SARS-CoV-2 infection rate in test [2] was 89% (inactive).
In the case of `Nc1ncnc2c1nc(Br)n2[C@@H]1O[C@@H]2COP(=O)(O)O[C@H]2[C@H]1O` [8-bromo-cAMP] (10 µM), in test [1], the morphology score is 0.422. Moreover, the SARS-CoV-2 infection rate in test [2] was 102% (inactive).
For `CN[C@H](CNC(=O)N1CCC[C@@H]([C@@H](OCCNC(=O)OC)c2cccc(Cl)c2)C1)C[C@H]1CCCOC1` (10 µM), in that order: -0.0283 and 105% (inactive).
Regarding `CN[C@@H]1[C@H](O[C@H]2[C@H](O[C@H]3[C@H](O)[C@@H](O)[C@H](NC(=N)N)[C@@H](O)[C@@H]3NC(=N)N)O[C@@H](C)[C@]2(O)CO)O[C@@H](CO)[C@H](O)[C@H]1O` [dihydrostreptomycin] (10 µM), in test [1], the morphology score was -0.0119. Further, the SARS-CoV-2 infection rate in test [2] is 114% (inactive).
In test [1], `CNC(=O)c1ccc2cc([C@@]3(O)CCn4cncc43)ccc2c1` [orteronel] (10 µM) had a morphology score of 0.0827. Further, in test [2], the SARS-CoV-2 infection rate was 106% (inactive).
For `CS(=O)(=O)c1ccc(-c2cc(Br)sc2-c2ccc(F)cc2)cc1` (10 µM), in that order: 0.0351 and 104% (inactive).
For `OCCNC1CCCc2c1[nH]c1ccc(-c3ccccc3)cc21` (configuration not stated) [casin] (0.833333 µM), in that order: 0.105 and 102% (inactive).
Taken in the same sequence, the figures for `C[C@@H]1CC(=O)c2c(ccc3c2C(=O)c2cccc(O)c2C3=O)C1` [ochromycinone] (10 µM) were -0.0461 and 105% (inactive).
For the compound `CCCCCCC[N+](CC)(CC)CCCCc1ccc(Cl)cc1` [clofilium] (10 µM), the morphology score in test [1] was 0.0344. The SARS-CoV-2 infection rate in test [2] is 118% (inactive).
Taken in the same sequence, the figures for `Cc1c(C(=O)N2CCOc3ccc(-c4ccc(N)nc4)cc3C2)ccc(S(C)(=O)=O)c1F` (0.833333 µM) were -0.0918 and 110% (inactive).
In test [1], `CC(=O)Nc1ccc(S(=O)(=O)c2ccc(NC(C)=O)cc2)cc1` [acedapsone] (10 µM) returned a morphology score of 0.233. In addition, the SARS-CoV-2 infection rate in test [2] is 98% (inactive).
`COc1ccc(CN2C(=O)C(=O)c3cc(OC(F)(F)F)ccc32)cc1` (0.833333 µM) displayed a morphology score in test [1] of 0.0284. Besides, in test [2], the SARS-CoV-2 infection rate is 102% (inactive).
On to `Cn1cncc1[C@@](N)(c1ccc(Cl)cc1)c1ccc2c(c1)c(-c1cccc(Cl)c1)cc(=O)n2C` [tipifarnib] (0.833333 µM), for which the morphology score in test [1] is 0.398. Also, the SARS-CoV-2 infection rate in test [2] was 89% (inactive).
For `O=C(O)CC[C@H]1CC[C@@](c2cc(F)ccc2F)(S(=O)(=O)c2ccc(Cl)cc2)CC1` (10 µM), in that order: 0.0148 and 110% (inactive).
In test [1], `CC(C)NCC(O)c1ccccc1Cl` (configuration not stated) [clorprenaline] (10 µM) had a morphology score of 0.125. In addition, the SARS-CoV-2 infection rate in test [2] was 96.5% (inactive).
